Measurements: PubChem BioAssay (EPA / NIEHS)
Calls of active or inactive are those of the source. How the source made its calls: active means hit-call score of the fitted dose curve at least 0.9, where 1 is the maximum; inactive means score below 0.9.

Experiments:
[1] = ATG_E_Box_CIS: Attagene CIS-FACTORIAL HepG2 Assay for human Enhancer Box (E-box) (AID 2282936); settings: HepG2 E-box cis-reporter transcription, actives raise or lower the signal
How it was run: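 Fluorescent reporter fragments separated by capillary electrophoresis gave the signal; mRNA came from HepG2 cells transfected with cis-element reporters and treated 24 h. Curves fitted bidirectionally relative to DMSO controls.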

[2] = ATG_M_61_CIS: Attagene CIS-FACTORIAL HepG2 Assay for M61 Transcription Factor (Internal Marker) (AID 2282937); settings: HepG2 Attagene CIS-FACTORIAL M61 internal marker reporter; actives raise or lower the signal
How it was run: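 HepG2 cells transiently transfected with cis-element-driven multiple reporter transcription units, dosed for 24 h. Reporter mRNA measured by RT-PCR, 6-FAM primer-extension labelling, HpaI digestion and capillary electrophoresis; bidirectional fit versus DMSO baseline.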

[3] = ATG_EGR_CIS: Attagene CIS-FACTORIAL HepG2 Assay for human Early Growth Response 1 (EGR1) (AID 2282938); settings: HepG2 Attagene CIS-FACTORIAL EGR reporter mRNA; actives raise or lower the signal
How it was run: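 HepG2 cells transiently transfected with cis-promoter-driven multiplexed reporter transcription units; reporter mRNA measured 24 h after compound dosing by RT-PCR, 6-FAM primer extension, HpaI digestion and capillary electrophoresis. Bidirectional fit versus DMSO baseline.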

[4] = ATG_M_19_CIS: Attagene CIS-FACTORIAL HepG2 Assay for M19 Transcription Factor (Internal Marker) (AID 2282939); settings: HepG2 Attagene CIS-FACTORIAL M19 internal marker reporter; actives raise or lower the signal
How it was run: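 Readout: fluorescent reporter-transcript fragments by capillary electrophoresis after RT-PCR. Human HepG2 liver cells carried transfected MRTU constructs reporting endogenous transcription-factor activity; exposure 24 h. Gain or loss of signal fitted relative to DMSO.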

[5] = biological target: Hepatocyte nuclear factor 3-beta (Homo sapiens) (UniProt Q9Y261); assay: ATG_FoxA2_CIS: Attagene CIS-FACTORIAL HepG2 Assay for human Forkhead box A2 (FOXA2) (AID 2282942); settings: HepG2 cis-reporter transcription factor activity, 24 h; actives raise or lower the signal
How it was run: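 HepG2 cells transiently transfected with multiple cis-regulated reporter transcription units, dosed for 24 h. Reporter mRNA measured by RT-PCR, 6-FAM labelling, HpaI digestion and capillary electrophoresis; bidirectional fitting against DMSO baseline.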

[6] = ATG_GATA_CIS: Attagene CIS-FACTORIAL HepG2 Assay for human GATA Binding Protein (AID 2282944); settings: HepG2 GATA cis-element reporter, Attagene multiplex mRNA; actives raise or lower the signal
How it was run: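 Read-out: fluorescent reporter mRNA fragments resolved by capillary electrophoresis after RT-PCR. Human liver HepG2 cells carried transiently transfected cis-regulated reporter constructs; chemicals incubated 24 h; gain or loss of signal fitted relative to DMSO.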

[7] = ATG_GLI_CIS: Attagene CIS-FACTORIAL HepG2 Assay for human Zinc Finger Protein GLI1 (AID 2282945); settings: HepG2, Attagene cis-factorial reporter mRNA, GLI element; actives raise or lower the signal
How it was run: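 Bidirectional curve fits relative to DMSO, using reporter mRNA levels from RT-PCR plus capillary electrophoresis. Cells were HepG2 transiently carrying cis-regulated reporter constructs, harvested 24 h after dosing.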

[8] = ATG_GRE_CIS: Attagene CIS-FACTORIAL HepG2 Assay for human Glucocorticoid Response Elements (GRE) (AID 2282947); settings: HepG2 GRE cis-reporter, Attagene multiplex mRNA; actives raise or lower the signal
How it was run: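 Multiplexed cis-reporter mRNA induction, HepG2, 24 h post-dose. RT-PCR, FAM-labelled, HpaI-digested amplicons by CE. Bidirectional fit vs DMSO.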

[9] = ATG_ISRE_CIS: Attagene CIS-FACTORIAL HepG2 Assay for human Interferon Regulatory Factor 1 (IRF1) binding to an Interferon-Stimulated Response Element (ISRE) (AID 2282948); settings: HepG2 ISRE cis-reporter (Attagene), mRNA transcription readout; actives raise or lower the signal
How it was run: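 Endogenous transcription factor activity read as reporter transcript abundance via RT-PCR and capillary electrophoresis. HepG2 cells transiently transfected, 24 h chemical exposure. Gain or loss fitted against DMSO baseline.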

[10] = ATG_M_32_CIS: Attagene CIS-FACTORIAL HepG2 Assay for M32 Transcription Factor (Internal Marker) (AID 2282949); settings: HepG2 Attagene cis-factorial M32 reporter, mRNA; actives raise or lower the signal;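 further: background control marker of the multiplexed CIS panel rather than a real target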
How it was run: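 Transient MRTU transfection of HepG2; 24 h compound treatment; TriZol RNA, oligo(dT) RT, reporter PCR, 6-FAM primer extension, HpaI cut, CE. Gain/loss of signal vs DMSO.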

[11] = ATG_M_06_CIS: Attagene CIS-FACTORIAL HepG2 Assay for M06 Transcription Factor (Internal Marker) (AID 2282950); settings: HepG2 Attagene CIS-FACTORIAL M06 internal marker reporter; actives raise or lower the signal
How it was run: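 Terse: HepG2, transient MRTU transfection (FuGene 6), 24 h dosing; total RNA, oligo(dT) RT, PCR, FAM label, HpaI cut, capillary electrophoresis; bidirectional fit vs DMSO baseline; background-control endpoint.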

[12] = biological target: Hepatocyte nuclear factor 6 (Homo sapiens) (UniProt Q9UBC0); assay: ATG_HNF6_CIS: Attagene CIS-FACTORIAL HepG2 Assay for human Hepatocyte Nuclear Factor 6 (HNF6) (AID 2282952); settings: HepG2 Attagene cis-factorial HNF6 reporter transcription; actives raise or lower the signal
How it was run: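 Activity values derive from bidirectional fitting against DMSO of reporter mRNA levels, measured by capillary electrophoresis of labelled RT-PCR products from HepG2 cells exposed 24 h.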

[13] = biological target: Heat shock factor protein 1 (Homo sapiens) (UniProt Q00613); assay: ATG_HSE_CIS: Attagene CIS-FACTORIAL HepG2 Assay for human Heat Shock Transcription Factor 1 (HSE) (AID 2282953); settings: HepG2 HSE cis-reporter, Attagene RNA transcription; actives raise or lower the signal
How it was run: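 Read-out: fluorescence of reporter-specific RT-PCR fragments separated by capillary electrophoresis. HepG2 carrying transfected cis-element reporter units; 24 h dosing; activity fitted in both directions relative to DMSO baseline.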

[14] = ATG_MRE_CIS: Attagene CIS-FACTORIAL HepG2 Assay for human Metal Responsive Element (MRE) (AID 2282954); settings: HepG2 MRE cis-reporter transcription, Attagene multiplex; actives raise or lower the signal
How it was run: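 Multiplexed cis-reporter assay in human HepG2 liver cells, 24 h incubation with test chemical. Reporter transcripts measured by RT-PCR and capillary electrophoresis; values from bidirectional curve fitting versus DMSO.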

[15] = ATG_PBREM_CIS: Attagene CIS-FACTORIAL HepG2 Assay for human Phenobarbital-responsive Enhancer Module (PBREM) (AID 2282955); settings: HepG2 PBREM cis-reporter, Attagene multiplexed transcription; actives raise or lower the signal
How it was run: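 HepG2 cells transiently transfected with multiple cis-regulated reporter transcription units; endogenous factor activity at the PBREM element measured as reporter mRNA 24 h after dosing, via RT-PCR and capillary electrophoresis of fluorescent fragments; bidirectional fitting versus DMSO.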

[16] = ATG_FoxO_CIS: Attagene CIS-FACTORIAL HepG2 Assay for human Forkhead box O (FoxO) (AID 2282943); settings: HepG2 Attagene cis-reporter, FoxO element, mRNA; actives raise or lower the signal
How it was run: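 Endogenous transcription factor activity read from multiplexed cis-promoter reporter transcripts in transiently transfected HepG2, 24 h after dosing. Reporter RNA measured via RT-PCR plus capillary electrophoresis of FAM-labeled products; gain or loss relative to DMSO.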

[17] = biological target: Hypoxia-inducible factor 1-alpha (Homo sapiens) (UniProt Q16665); assay: ATG_HIF1a_CIS: Attagene CIS-FACTORIAL HepG2 Assay for human Hypoxia Inducible Factor 1 (HIF1A) (AID 2282951); settings: HepG2 Attagene cis-factorial HIF1a reporter transcription; actives raise or lower the signal
How it was run: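 HepG2 cells transiently transfected with multiplexed cis-promoter reporter units; reporter mRNA read 24 h after dosing by RT-PCR, 6-FAM primer-extension labelling, HpaI digestion and capillary electrophoresis. Bidirectional fit versus DMSO baseline.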

[18] = biological target: Bile acid receptor (Homo sapiens) (UniProt Q96RI1); assay: ATG_IR1_CIS: Attagene CIS-FACTORIAL HepG2 Assay for human Nuclear Receptor Subfamily 1 Group H Member 4 (NR1H4), IR1 submotif (AID 2282946); settings: IR1 reporter transcription, actives raise or lower the signal
How it was run: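 HepG2 cells transiently transfected with multiplexed cis-element reporter units read endogenous transcription factor activity. After 24 h compound exposure, reporter mRNA was quantified by RT-PCR, fluorescent labelling, HpaI digestion and capillary electrophoresis; bidirectional fitting versus DMSO baseline.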

[19] = ATG_Ets_CIS: Attagene CIS-FACTORIAL HepG2 Assay for human Erythroblast Transformation Specific (ETS) (AID 2282941); settings: HepG2 ETS cis-reporter transcription, actives raise or lower the signal
How it was run: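 Endogenous transcription factor activity read as reporter mRNA via RT-PCR and capillary electrophoresis, with gain or loss fitted bidirectionally against DMSO. Human HepG2 liver cells, transiently transfected CIS reporter constructs, 24 h exposure.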

Measured: outcome

Sequence of Heat shock factor protein 1 (Homo sapiens) (Q00613 whole entry, looked up, the tested form may be a part): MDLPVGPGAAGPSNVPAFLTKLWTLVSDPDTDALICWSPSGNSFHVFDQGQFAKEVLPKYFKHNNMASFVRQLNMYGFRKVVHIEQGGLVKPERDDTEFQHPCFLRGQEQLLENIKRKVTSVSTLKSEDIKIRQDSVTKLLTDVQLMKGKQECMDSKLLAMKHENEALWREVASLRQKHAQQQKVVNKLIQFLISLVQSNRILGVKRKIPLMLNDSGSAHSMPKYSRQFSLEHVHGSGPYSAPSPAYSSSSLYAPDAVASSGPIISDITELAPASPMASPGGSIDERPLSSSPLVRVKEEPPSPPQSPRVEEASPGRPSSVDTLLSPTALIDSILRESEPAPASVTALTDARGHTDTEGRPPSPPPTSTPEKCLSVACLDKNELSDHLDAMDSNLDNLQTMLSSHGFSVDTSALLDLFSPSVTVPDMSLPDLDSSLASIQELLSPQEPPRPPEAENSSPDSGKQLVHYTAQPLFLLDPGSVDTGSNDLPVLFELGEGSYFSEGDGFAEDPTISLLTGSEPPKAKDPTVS
Sequence of Hepatocyte nuclear factor 6 (Homo sapiens) (Q9UBC0 whole entry, looked up): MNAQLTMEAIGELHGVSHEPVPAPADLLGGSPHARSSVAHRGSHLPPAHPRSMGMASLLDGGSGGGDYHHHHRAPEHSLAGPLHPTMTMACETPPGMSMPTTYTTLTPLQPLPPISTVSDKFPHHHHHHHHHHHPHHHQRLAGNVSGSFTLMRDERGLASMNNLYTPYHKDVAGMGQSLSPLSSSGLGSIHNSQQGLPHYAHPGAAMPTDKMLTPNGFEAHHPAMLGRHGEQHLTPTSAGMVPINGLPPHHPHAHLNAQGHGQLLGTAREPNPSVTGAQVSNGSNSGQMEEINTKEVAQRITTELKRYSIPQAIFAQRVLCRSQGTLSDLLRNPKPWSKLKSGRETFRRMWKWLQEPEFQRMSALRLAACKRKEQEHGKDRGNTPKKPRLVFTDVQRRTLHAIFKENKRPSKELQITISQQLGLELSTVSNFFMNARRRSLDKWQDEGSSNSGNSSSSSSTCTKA
Sequence of Bile acid receptor (Homo sapiens) (Q96RI1 whole entry, looked up): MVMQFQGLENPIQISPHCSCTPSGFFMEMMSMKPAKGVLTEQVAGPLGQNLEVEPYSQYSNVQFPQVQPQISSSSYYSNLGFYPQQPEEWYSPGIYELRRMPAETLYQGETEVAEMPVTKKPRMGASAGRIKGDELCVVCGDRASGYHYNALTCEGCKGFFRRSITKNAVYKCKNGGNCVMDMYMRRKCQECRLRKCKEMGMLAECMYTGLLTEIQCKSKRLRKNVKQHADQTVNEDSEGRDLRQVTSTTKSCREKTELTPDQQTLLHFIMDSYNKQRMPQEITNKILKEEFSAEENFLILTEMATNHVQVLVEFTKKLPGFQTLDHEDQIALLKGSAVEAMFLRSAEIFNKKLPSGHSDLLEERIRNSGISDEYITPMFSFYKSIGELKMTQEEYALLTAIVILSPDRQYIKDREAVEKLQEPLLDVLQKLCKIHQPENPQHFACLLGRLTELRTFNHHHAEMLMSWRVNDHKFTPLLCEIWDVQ
Sequence of Hepatocyte nuclear factor 3-beta (Homo sapiens) (Q9Y261 whole entry, looked up): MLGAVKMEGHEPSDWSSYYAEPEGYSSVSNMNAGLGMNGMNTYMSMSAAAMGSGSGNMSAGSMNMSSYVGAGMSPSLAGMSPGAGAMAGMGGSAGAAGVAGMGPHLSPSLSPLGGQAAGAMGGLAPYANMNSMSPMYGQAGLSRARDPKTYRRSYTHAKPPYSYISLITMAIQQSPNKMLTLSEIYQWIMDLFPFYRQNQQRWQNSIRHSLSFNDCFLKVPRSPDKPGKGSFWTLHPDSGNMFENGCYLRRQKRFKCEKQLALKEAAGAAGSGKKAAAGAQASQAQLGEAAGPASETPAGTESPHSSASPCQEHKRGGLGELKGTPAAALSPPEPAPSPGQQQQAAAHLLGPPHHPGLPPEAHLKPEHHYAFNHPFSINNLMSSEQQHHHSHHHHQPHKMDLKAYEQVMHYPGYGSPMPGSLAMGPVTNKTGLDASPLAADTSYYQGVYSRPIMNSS
Sequence of Hypoxia-inducible factor 1-alpha (Homo sapiens) (Q16665 whole entry, looked up): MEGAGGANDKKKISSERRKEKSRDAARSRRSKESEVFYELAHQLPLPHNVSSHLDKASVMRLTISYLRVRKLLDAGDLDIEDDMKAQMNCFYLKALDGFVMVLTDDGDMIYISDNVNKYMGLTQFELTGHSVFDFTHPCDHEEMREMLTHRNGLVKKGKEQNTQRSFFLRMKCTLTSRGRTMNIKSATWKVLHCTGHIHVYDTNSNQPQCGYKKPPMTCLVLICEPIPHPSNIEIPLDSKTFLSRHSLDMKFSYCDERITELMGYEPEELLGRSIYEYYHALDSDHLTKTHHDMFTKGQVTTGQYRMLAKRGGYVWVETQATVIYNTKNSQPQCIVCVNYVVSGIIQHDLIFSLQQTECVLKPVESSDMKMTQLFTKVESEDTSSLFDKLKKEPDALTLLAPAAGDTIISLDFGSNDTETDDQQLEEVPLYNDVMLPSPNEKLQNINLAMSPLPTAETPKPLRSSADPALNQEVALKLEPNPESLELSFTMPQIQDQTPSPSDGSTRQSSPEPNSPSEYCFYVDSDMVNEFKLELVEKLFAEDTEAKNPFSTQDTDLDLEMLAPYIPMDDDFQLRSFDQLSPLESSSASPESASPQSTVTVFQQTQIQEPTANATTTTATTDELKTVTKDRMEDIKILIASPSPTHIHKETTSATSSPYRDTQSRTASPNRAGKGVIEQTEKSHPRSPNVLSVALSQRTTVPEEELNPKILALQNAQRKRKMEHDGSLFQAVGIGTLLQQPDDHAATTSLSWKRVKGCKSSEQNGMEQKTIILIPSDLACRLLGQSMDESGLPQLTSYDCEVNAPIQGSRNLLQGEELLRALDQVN

Cc1occc(=O)c1OC(=O)C(C)C
not listed: [16] | [17] | [18] | [19]
inactive: all other assays above

CCCC(=O)OC(C)(C)Cc1ccccc1
not listed: [11] | [12] | [18] | [19]
inactive: all other assays above

Cc1ccc(C)o1
not listed: [9] | [12] | [19]
inactive: all other assays above

C[Si]1(C)O[Si](C)(C)O[Si](C)(C)O1
not listed: [3] | [8] | [12]
inactive: all other assays above

COc1ccccc1N=Nc1c(S(=O)(=O)O)cc2cc(S(=O)(=O)O)cc(NC(C)=O)c2c1O
not listed: [3] | [5] | [12] | [17] | [18]
inactive: all other assays above

C=C(C)[C@H]1CC=C(C)C(=O)C1
not listed: [3] | [6] | [14] | [15] | [18]
inactive: all other assays above

CCCN(CCC)S(=O)(=O)c1ccc(C(=O)O)cc1
not listed: [3] | [9] | [15] | [17] | [19]
inactive: all other assays above

OCc1cccc(Oc2ccccc2)c1
not listed: [3] | [8] | [11]
inactive: all other assays above

CC(=O)c1c(C)c([N+](=O)[O-])c(C(C)(C)C)c([N+](=O)[O-])c1C
not listed: [3] | [14] | [19]
inactive: all other assays above

CCOc1ccc(N=Nc2ccc(C=Cc3ccc(N=Nc4ccc(OCC)cc4)cc3S(=O)(=O)O)c(S(=O)(=O)O)c2)cc1
not listed: [3] | [14] | [18] | [19]
inactive: all other assays above

C=CCN(CC=C)CC=C
not listed: [4] | [9] | [12] | [13] | [17] | [18] | [19]
inactive: all other assays above

C=CC(C)(O)CCC=C(C)C (stereo not given)
not listed: [3] | [17]
inactive: all other assays above
